Source: PubChem BioAssay
A selection: hits, their analogues and other compounds. The true share with any hit is near 4%.
TWEAK-Fn14 inh: blocks TWEAK-Fn14 interaction in a reporter cell assay | 2% of 360,000 active | AID 1159606 | TWEAK-stimulated Fn14 reporter cells, luciferase luminescence, 8 h | inhibition, % at 10 µM; in the data active = inhibition above about 50%
MITF TRPM1 inh: MITF TRPM1 promoter inhibition in SK-MEL-5 cells; inhibition, % at 12.5 µM; SK-MEL-5 TRPM1 promoter luciferase, 24 h; 0.83% of 330,000 active;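 active = mean inhibition across replicates of 60% or more, whatever share of single replicates reaches that level; inconclusive = some that reach 60%, reason not given; inactive = mean inhibition across replicates below 60%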
LMP1 NFkB inh: reduces LMP1-driven NF-kappaB luciferase signal; LMP1-induced NF-kappaB luciferase reporter cells, luminescence; 0.69% of 350,000 active; inhibition, % at 12.5 µM; in the data active = inhibition above about 41%; inconclusive = no clear call, values can overlap the other calls;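 also: 0% = neutral control wells and 100% = reference inhibitor control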
Peg3 prom inh: reduces Peg3 promoter-driven luciferase expression in HeLa; HeLa PEG-Prom luciferase reporter, luminescence, overnight; 1.7% of 360,000 active; inhibition, % at 20 µM; AID 588405;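 active = inhibition of at least 50% at 20 µM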
HIF-2a block: HIF-2a inhibition | 786-0 RCC cells HIF-2a reporter, luciferase luminescence, overnight | inhibition, % at 18.8 µM | 0.72% of 360,000 active;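 active = inhibition of the luminescence signal of 40% or more relative to plate controls, in a single-dose primary screen at 18.75 µM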
TROY signal inh: blocks TROY-dependent signaling in reporter cells | Q293 LMP1-TROYcd NF-kB luciferase reporter, 4 h | inhibition, % at 10 µM | 0.98% of 360,000 active | AID 1347056;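 active = compounds whose plate-normalised and pattern-corrected inhibition of the luciferase reporter signal at the single screening dose is 50% or more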
An asterisk follows results filed as active; u = inconclusive; x = not tested or not shown.

SMILES	TWEAK-Fn14 inh	MITF TRPM1 inh	LMP1 NFkB inh	Peg3 prom inh	HIF-2a block	TROY signal inh
CC(C)NC(=O)C1(C)CCN1C(=O)c1ccc2c(c1)OCO2 (stereo not given)	9.6	x	x	-12.9	10.2	-11.5
c1ccc(-c2oc3ncnc(NCCCn4ccnc4)c3c2-c2ccccc2)cc1	3.2	7.7	-7.5	29.0	-9.3	43.3
Clc1ccc(C2=Nn3c(Cn4nnc5ccccc54)nnc3SC2)cc1	-24.4	x	x	21.8	19.9	-3.9
CCC(C)Sc1cccc(-c2nc3ccc(C)cn3c2NCc2ccccc2)c1 (stereo not given)	15.6	-12.3	-3.1	83.2*	-84.2	7.8
CN(c1ccccc1)S(=O)(=O)c1ccc(C(=O)NCCc2ccc(F)cc2)cc1	40.4	4.1	-7.9	-5.2	8.1	-3.5
COc1ccc(-c2cc(=O)oc3cc(OC(C)C(=O)NCCCn4ccnc4)ccc23)cc1 (stereo not given)	4.6	14.8	9.4	18.1	8.3	5.2
CCCCNc1c(-c2ccc(OC)c(Sc3ccc(OC)cc3)c2)nc2ccccn12	57.2*	10.8	13.3	93.3*	-225.6	6.8
O=C(OCc1cn([C@H]2C[C@H](c3ccc(Cl)cc3)N(C(=O)c3cccs3)C[C@@H]2O)nn1)c1ccccc1	-3.9	x	3.9	7.3	5.5	-9.6
COc1ccccc1N1CCN(CC(=O)Nc2cc(C)nn2-c2nc(C)cc(C)n2)CC1	13.6	5.6	3.3	51.7*	11.2	4.7
CCOC(=O)C1=C(C)N(C[C@@H]2CC[C@@H](Cc3ccc(-c4ccccc4)cc3)O2)C(=O)NC1c1cccc([N+](=O)[O-])c1 (stereo not given in full)	15.2	-2.7	-2.3	21.9	10.5	17.3
O=C(CCCl)Nc1nc2c(s1)CCc1ccccc1-2	2.7	29.1	-15.5	54.5*	-34.0	-20.8
COc1ccc(C)cc1N=Nc1ccc(O)c2ncccc12	-103.2	72.1*	85.8*	49.1	22.5	0.3
CCN1c2cccc3cccc(c23)S1(=O)=O	-12.8	1.1	-7.4	-17.9	17.1	-10.5
Cc1ccc(C(CNS(=O)(=O)c2ccccc2)N2CCN(C)CC2)cc1 (stereo not given)	-3.6	-10.5	-1.4	-19.2	1.4	-19.7
Cc1ccc([C@@H]2CC(=O)[C@@H]3CN(S(=O)(=O)c4ccc(C)cc4)[C@H](c4ccc(Cl)cc4)C[C@@H]3N2S(=O)(=O)c2ccc(Cl)cc2)cc1	-16.9	x	5.3	1.2	2.6	-3.9
COc1ccc(NS(=O)(=O)c2ccc(N/N=C(\C)c3ccncc3)c([N+](=O)[O-])c2)cc1	73.9*	23.2	21.2	27.5	29.8	37.4
Cc1ccc(Nc2nc(CSc3nnc(-c4ccncc4)n3C)cs2)cc1	53.0*	-57.4	17.3	-93.8	-108.3	41.2
COc1ccc([C@H]2CC(=O)C=C(c3ccc(C(=O)O)cc3)C2)cc1OC	-4.7	-6.1	-0.9	4.6	14.9	-26.1
O=C1NC[C@H](c2ccccc2)OC(=O)[C@H](Cc2ccc(F)cc2)C/C=C\C[C@H]1CC(=O)N(CCO)Cc1ccccc1	25.7	12.2	7.6	54.1*	-14.2	13.3
COc1ccc(-c2cn[nH]c2-c2ccc(O)cc2O)cc1OC	25.6	12.3	4.3	17.6	30.4	10.6
CN1C(=O)N(C)c2cccc3cccc1c23	-6.8	-2.0	5.6	33.8	3.9	14.2
Cc1ccc(Cl)cc1N1CCN(C(=O)c2ccc(CS(=O)Cc3ccc(Cl)cc3)o2)CC1 (stereo not given)	10.0	11.1	-0.8	11.7	11.1	53.6*
COCCCn1c(SCC(=O)Nc2ccc(NC(C)=O)cc2)nc2sc3c(c2c1=O)CCC3	-25.0	-2.6	9.1	6.0	0.8	3.8
CC(=O)c1cccc(NC(=O)COc2cc3oc(=O)c(CC(C)O)c(C)c3cc2Cl)c1 (stereo not given)	59.8*	0.7	20.5	8.8	7.2	44.7
C[C@@H](NC(=O)c1coc(=O)c(Br)c1)c1ccccc1	87.4*	-5.9	-53.9	98.9*	9.8	9.3
SMILES	TWEAK-Fn14 inh	MITF TRPM1 inh	LMP1 NFkB inh	Peg3 prom inh	HIF-2a block	TROY signal inh
CCN(CC)S(=O)(=O)c1ccc(N2CCOCC2)c(NC(=O)c2cc(-c3ccccn3)nc3ccccc23)c1	29.4	5.4	13.2	61.5*	-4.8	20.7
CCOc1ccc(NC2CCN(C(C)=O)CC2)cc1	0.3	-7.0	42.4*	-15.7	-6.6	-18.3
CCOc1ccc(OCC)c(NC(=O)C2CCN(c3cnccn3)CC2)c1	4.1	-1.6	3.3	1.8	12.3	-6.7
CC(C)(C)C(=O)Nc1ccc(-c2cn3ccsc3n2)cc1	74.1*	3.0	27.2	-21.2	-21.7	48.2
CCCN(CCC)Cc1c(C(=O)N/N=C/C(C)=C\c2ccco2)nnn1-c1nonc1N	0.3	68.6*	-11.3	37.7	14.8	9.5
CC1=Nc2ccccc2/C1=C\c1sc(Nc2ccc(C)cc2)nc1O	54.6*	18.1	9.2	-35.6	-107.8	25.9
